Results reported in PubChem BioAssay (NCI).
Compounds without any hit were thinned out: in the full panel of roughly 83,000, 20% have a hit.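 48-hour exposure, single concentration, 96-well plates; percent growth endpoint where 0 means no net growth. Active: below 10.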 Values without a mark were called inactive. The source made the active and inactive calls.

system: CAKI-1 renal; assay: NCI-60 one-dose screen, 48 h (100 = growth as untreated, 0 = no growth, -100 = all killed); details: 10 µM unless noted

Q: How did the growth turn out when `CCOC(=O)CCC(NC(=O)C(Cc1ccc(N(CCCl)CCCl)cc1)NC=O)C(=O)OCC` (configuration not stated) was run?
A: The growth was 10.5%.

Q: How did the growth turn out when `CCCC(C)C1(CC)C(=O)NC(=O)N(C)C1=O` (configuration not stated) was run?
A: Its growth is 95.7%.

Q: Which growth does the source give for `C=CCCCCCCCCC(=O)[O-].C=CCCCCCCCCC(=O)[O-].[Zn+2]` here?
A: Its growth is 90%.

Q: `COc1ccc(C(O)(C(=O)O)c2ccc(OC)cc2)cc1` was tested. Which growth did it give?
A: The growth was 100%.

Q: `CC(=O)O[C@@H]1CC[C@]2(C)[C@H]3CC[C@]4(C)C(=O)CC[C@H]4[C@@H]3C[C@@H]3SC(N)=N[C@@]32C1` was tested. Which growth did it give?
A: The growth was 61.1%.

Q: `N#CC1(C#N)C(c2ccc(N(CCCl)CCCl)cc2)OC23CCCCC2C1(C#N)C(=N)O3` (configuration not stated) was tested. Which growth did it give?
A: Its growth is 55.8%.

Q: For `CCCCNC(c1ccc(Cl)cc1)C(O)c1ccc(Cl)cc1` (configuration not stated), which growth is on record?
A: The growth was 30.3%.

Q: `C[Se]C(=O)c1ccccc1OC(C)=O` was tested. Which growth did it give?
A: The growth was 64.4%.

Q: Which growth does the source give for `CN[C@@]1(c2ccccc2Cl)CCCC[C@@H]1NCC1CCCO1` (some centres not stated) here?
A: Its growth is 93.9%.

Q: How did the growth turn out when `COc1cc2c(cc1OCc1ccccc1)C(CC(C)C)=[N+](C)CC2` was run?
A: The growth was 96.2%.

Q: For `CC(=O)O[C@H]1CC[C@H]2[C@@H]3CC=C4c5nc(-c6ccccc6)sc5CC[C@]4(C)[C@H]3CC[C@]12C`, which growth is on record?
A: The growth was 67.5%.

Q: `N#CC1(c2ccccc2)CCN(Cc2ccccc2)CC1` was tested. Which growth did it give?
A: The growth was 94.7%.

Q: For `COc1ccc(/C=C\c2cc(OC)c(OC)c(OC)c2)cc1OCC(=O)Nc1nc2ccc(OC(F)(F)F)cc2s1`, which growth is on record?
A: Its growth is 35.2%.

Q: How did the growth turn out when `CC(=O)Nc1ccc(NC(=O)c2ccc([As](O)O)cc2)cc1` was run?
A: The growth was 107%.

Q: `O[C@H](CN1CC1)[C@@H](O)CN1CC1` was tested. Which growth did it give?
A: Its growth is -0.578% (active).

Q: For `Cc1cc(C)c(CBr)c(C)c1`, which growth is on record?
A: Its growth is 99.1%.

Q: How did the growth turn out when `CCOP1(=O)CC(C)=C(Cl)C(P(=O)(OCC)OCC)C1` (configuration not stated) was run?
A: The growth was 110%.

Q: Which growth does the source give for `CC12CCC3C(CCC4=CC(=O)CCC43CF)C1CCC2=O` (configuration not stated) here?
A: The growth was 111%.

Q: How did the growth turn out when `C=C1[C@@H](C)[C@H]2[C@H](Cc3ccccc3)NC(=O)[C@]23[C@@H](O)/C=C/[C@@](C)(O)C(=O)[C@@H](C)C/C=C/[C@H]3[C@@H]1O` was run?
A: The growth was 52.5%.

Q: With `CCC(=O)Nc1ccc(Cl)c(Cl)c1` as the compound, how does the growth read?
A: Its growth is 96.8%.

Q: Which growth does the source give for `CC[C@H](C)[C@@H]1OC(=O)C(C)(C)[C@H](O)[C@H](Cc2ccccc2)OC(=O)[C@H](C(C)C)OC(=O)[C@@H](NC(=O)c2cccc(NC=O)c2O)[C@@H](C)OC1=O` here?
A: Its growth is 38.7%.

Q: With `NC(=S)c1cn(C2OC(CO)C(O)C2O)c2ncnc(N)c12` (configuration not stated) as the compound, how does the growth read?
A: Its growth is -36.6% (active).

Q: Which growth does the source give for `Nc1ncnc2n[nH]nc12` here?
A: Its growth is 40.1%.

Q: How did the growth turn out when `COc1cc(/C=C/[N+](=O)[O-])cc(OC)c1` was run?
A: The growth was 44.2%.

Q: Which growth does the source give for `Clc1cccc(NCOOC2(OOCNc3cccc(Cl)c3)CCCCCC2)c1` here?
A: Its growth is 36%.

Q: How did the growth turn out when `O=C1C(Cl)=C(N2CCOCC2)C(=O)c2ccccc21` was run?
A: Its growth is 6.93% (active).

Q: For `CCCCC1(CCC)C(=O)NC(=S)NC1=O`, which growth is on record?
A: The growth was 97.2%.

system: A498 renal; assay: as above; details: 10 µM

Q: `COC(=O)[C@@H](C)C[C@H](Cc1ccccc1)NC(=O)c1nc([C@@H](C[C@H](C(C)C)N(C)C(=O)[C@@H](NC(=O)[C@H]2CCCCN2C)C(C)C)OC(C)=O)sc1C(C)C` was tested. Which growth did it give?
A: Its growth is -9.92% (active).

Q: How did the growth turn out when `CCCC(C)C1(CC)C(=O)NC(=O)N(C)C1=O` (configuration not stated) was run?
A: Its growth is 91.8%.

Q: `C=CCCCCCCCCC(=O)[O-].C=CCCCCCCCCC(=O)[O-].[Zn+2]` was tested. Which growth did it give?
A: The growth was 92.7%.

Q: For `COc1ccc(C(O)(C(=O)O)c2ccc(OC)cc2)cc1`, which growth is on record?
A: Its growth is 95.3%.

Q: Which growth does the source give for `Nc1c(F)cc(-c2nc3cc(F)ccc3[se]2)cc1F` here?
A: The growth was 38.9%.

Q: Which growth does the source give for `CC(=O)O[C@@H]1CC[C@]2(C)[C@H]3CC[C@]4(C)C(=O)CC[C@H]4[C@@H]3C[C@@H]3SC(N)=N[C@@]32C1` here?
A: The growth was 50.7%.

Q: Which growth does the source give for `CCCCNC(c1ccc(Cl)cc1)C(O)c1ccc(Cl)cc1` (configuration not stated) here?
A: Its growth is 57.8%.

Q: `CCOC(=O)[C@@H](C)C[C@H](Cc1ccccc1)NC(=O)c1csc([C@@H](C[C@H](C(C)C)N(C)C(=O)[C@H](CC)NC(=O)[C@H]2CCCCN2C)OC(C)=O)n1` was tested. Which growth did it give?
A: The growth was -13.5% (active).

Q: Which growth does the source give for `C[Se]C(=O)c1ccccc1OC(C)=O` here?
A: Its growth is 66.5%.

Q: Which growth does the source give for `ClC1=C(Cl)C(Cl)(C2(Cl)C(Cl)=C(Cl)C(Cl)=C2Cl)C(Cl)=C1Cl` here?
A: The growth was 67%.

Q: With `COc1cc2c(cc1OCc1ccccc1)C(CC(C)C)=[N+](C)CC2` as the compound, how does the growth read?
A: The growth was 95.9%.

Q: With `CC(=O)O[C@H]1CC[C@H]2[C@@H]3CC=C4c5nc(-c6ccccc6)sc5CC[C@]4(C)[C@H]3CC[C@]12C` as the compound, how does the growth read?
A: The growth was 75.2%.

Q: Which growth does the source give for `N#CC1(c2ccccc2)CCN(Cc2ccccc2)CC1` here?
A: Its growth is 64.8%.

Q: For `CC(=O)Nc1ccc(NC(=O)c2ccc([As](O)O)cc2)cc1`, which growth is on record?
A: Its growth is 133%.

Q: Which growth does the source give for `O[C@H](CN1CC1)[C@@H](O)CN1CC1` here?
A: The growth was 95.1%.

Q: For `Cc1cc(C)c(CBr)c(C)c1`, which growth is on record?
A: The growth was 81.4%.

Q: For `CCOP1(=O)CC(C)=C(Cl)C(P(=O)(OCC)OCC)C1` (configuration not stated), which growth is on record?
A: The growth was 103%.

Q: How did the growth turn out when `NC(=O)C(Br)c1ccccc1` (configuration not stated) was run?
A: The growth was 87.4%.

Q: For `CCC(=O)Nc1ccc(Cl)c(Cl)c1`, which growth is on record?
A: The growth was 89.7%.

Q: For `CC[C@H](C)[C@@H]1OC(=O)C(C)(C)[C@H](O)[C@H](Cc2ccccc2)OC(=O)[C@H](C(C)C)OC(=O)[C@@H](NC(=O)c2cccc(NC=O)c2O)[C@@H](C)OC1=O`, which growth is on record?
A: Its growth is 67.2%.

Q: Which growth does the source give for `NC(=S)c1cn(C2OC(CO)C(O)C2O)c2ncnc(N)c12` (configuration not stated) here?
A: Its growth is -32.5% (active).

Q: Which growth does the source give for `Nc1ncnc2n[nH]nc12` here?
A: The growth was 51.4%.

Q: `COc1cc(/C=C/[N+](=O)[O-])cc(OC)c1` was tested. Which growth did it give?
A: The growth was -4.1% (active).

Q: Which growth does the source give for `Clc1cccc(NCOOC2(OOCNc3cccc(Cl)c3)CCCCCC2)c1` here?
A: Its growth is 98.8%.

Q: How did the growth turn out when `Brc1ccc2c(c1)c(-c1nc(-c3c[nH]c4ncccc34)cs1)cn2CCN1CCOCC1` was run?
A: Its growth is 88.7%.

Q: `O=C1C(Cl)=C(N2CCOCC2)C(=O)c2ccccc21` was tested. Which growth did it give?
A: Its growth is 93.8%.

Q: With `CC1=C(CCCNS(C)(=O)=O)C2=C(C)C3(CC3)[C@@](C)(O)C(=O)C2=C1` as the compound, how does the growth read?
A: The growth was -43.2% (active).

Q: For `CCN(CCO)C(Cc1ccccc1)c1ccccc1` (configuration not stated), which growth is on record?
A: Its growth is 96.3%.

Q: For `CCCCC1(CCC)C(=O)NC(=S)NC1=O`, which growth is on record?
A: Its growth is 129%.

Q: With `CC[C@H](C)[C@H](NC(=O)[C@H]1CCCCN1C)C(=O)N(C)[C@H](CC(=O)c1nc(C(=O)N[C@@H](Cc2ccccc2)C[C@H](C)C(=O)O)cs1)C(C)C` as the compound, how does the growth read?
A: Its growth is 73.4%.
